ZTA DNA inh – ZTA (EBV) inhibition in EBNA-1 counter-screen; P03206; ZTA-DNA binding, fluorescence polarization; inhibition, % at 11 µM; 0.15% of 320,000 active; AID 2234; in the data active = inhibition above about 33%
LYPLA2 inh – blocks human lysophospholipase 2, a PME1 counter-screen; O95372; recombinant LYPLA2, FP-Rh probe fluorescence polarization; inhibition, % at 5.9 µM; 0.38% of 320,000 active; AID 2177;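 active = inhibition above the screen-wide mean plus 3 SD, limit set per campaign, cut at about 26% in these data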;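 note: 0% = LYPLA2 with DMSO and 100% = wells lacking LYPLA2 enzyme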
Target sequence (O95372 whole entry, looked up): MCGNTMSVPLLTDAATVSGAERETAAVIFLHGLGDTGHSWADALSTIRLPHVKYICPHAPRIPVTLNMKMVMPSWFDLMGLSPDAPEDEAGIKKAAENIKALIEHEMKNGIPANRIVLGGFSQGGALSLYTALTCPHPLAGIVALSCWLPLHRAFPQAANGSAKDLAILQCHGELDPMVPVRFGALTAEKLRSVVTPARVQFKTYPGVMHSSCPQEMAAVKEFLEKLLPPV
EBNA-1 inh – blocks EBNA-1 binding to DNA; inhibition, % at 14.8 µM; EBNA-1 DNA binding, fluorescence polarization; 0.34% of 300,000 active; in the data active = inhibition above about 28%
LANA-H2A inh – blocks KSHV LANA binding to histone H2A/H2B; Q9QR71; cell-free LANA-H2A/H2B peptide, fluorescence polarization; inhibition, % (no concentration beside the values); 0.6% of 320,000 active; AID 2629; in the data active = inhibition mostly above about 10%, no sharp cut-off; inactive = mostly below about 6.7%
LYPLA1 inh – LYPLA1 (human) inhibition in PME1 counter-screen; inhibition, % at 5.9 µM; recombinant LYPLA1, FP-Rh probe fluorescence polarization; AID 2174; 0.16% of 320,000 active;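 active = inhibition above the mean of all tested compounds plus 3 SD, set per campaign, cut at about 14% in these data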;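 note: inhibitors block serine hydrolase probe labeling of LYPLA1 so polarization falls; 0% = enzyme with DMSO and 100% = wells lacking LYPLA1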
Target sequence (O75608 whole entry, looked up): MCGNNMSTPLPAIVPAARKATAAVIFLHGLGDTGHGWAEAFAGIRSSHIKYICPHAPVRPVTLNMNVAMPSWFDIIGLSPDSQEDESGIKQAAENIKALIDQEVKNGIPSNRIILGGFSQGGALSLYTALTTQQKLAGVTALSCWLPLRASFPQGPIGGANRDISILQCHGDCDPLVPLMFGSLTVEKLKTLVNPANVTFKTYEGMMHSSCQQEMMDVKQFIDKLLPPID
Active calls of the source: *; . = no result shown; + = active, no number; ! = not confirmed by another sample. Rows were chosen to be rich in hits. Some 1.4% of all compounds tested hit in one or more screens of this group.

SMILES	ZTA DNA inh	LYPLA2 inh	EBNA-1 inh	LANA-H2A inh	LYPLA1 inh
O=S(=O)(c1cccc(-c2cn3ccccc3n2)c1)N1CCCCC1	5.6	4.5	6.7	18.2*	-2.6
Cc1ccc2nnnc(-c3ccccc3)c2c1	35.4*	3.7	38.3*	-2.2	2.2
Cc1ccc(CNC(=O)C(N=C2NS(=O)(=O)c3ccccc32)C(C)C)cc1 (stereo unspecified)	-7.8	2.4	.	-1.0	-1.1
Cc1noc(C)c1NC(=O)Nc1ccc2c(c1)C(=O)N([C@H](C)CO)C[C@H](C)[C@H](CN(C)C)O2	.	.	.	46.2*	.
CC(C)CCc1noc(CN2CCC(CCN3CCCC3=O)CC2)n1	-0.2	1.7	9.0	10.7*	-3.2
CC1(C)CC(=O)C=C(c2cccc(Br)c2)C1	-3.5	0.9	.	3.9	1.2
COC(=O)[C@]1(Cc2ccccc2)N[C@H](CN(C)S(=O)(=O)c2ccc(-c3ccccc3)cc2)[C@@H]2C(=O)N(C)C(=O)[C@@H]21	.	.	.	4.1	.
CC(C)OC(=O)CC(=O)c1sc2nc3c(cc2c1N)CN(C)CC3	15.0	-7.7	1.4	74.3*	-6.8
O=C(CNC(=O)C1CCCCC1)OCC(=O)c1cccc(Cl)c1	.	.	.	-12.3	.
COc1cc(NC(=O)[C@@H](NC(=O)N2CCn3c2nc2ccccc23)C(C)C)cc(OC)c1	0.3	5.8	-14.7	-5.7	-1.4
Cc1c(C(=O)N(C)Cc2nc3ccccc3c(=O)[nH]2)oc2ccccc12	.	.	.	6.0	.
C#CCOCCOCCOCCNc1nc(N2CCN(C(=O)CCCCCCCCCCNC(=O)[C@H](CCC(=O)O)n3cc(CCCCCN)nn3)CC2)nc(N2CCN(C(=O)CCCCCCCCCCNC(=O)[C@@H]([C@H](C)O)n3cc(C)nn3)CC2)n1	-9.9	7.0	-8.7	-0.7	1.1
CN(CCOc1ccccc1)CC(=O)Nc1ccc(Br)cc1F	7.7	-2.5	-5.3	0.0	-1.1
Cc1cc(C)n(-c2ccc(NC(=O)C3CCCCN3C(=O)c3ccoc3C)cc2)n1 (stereo unspecified)	-5.1	2.1	-2.1	-2.6	0.4
CCCCCn1nc(-c2ccccc2)c2nc3ccccc3nc21	5.8	-1.6	-1.1	29.9*	-0.8
CC(=O)Nc1cccc(NC(=O)CSc2n[nH]c(-c3ccccc3)n2)c1	3.1	-5.1	.	20.2*	-6.2
Cc1ccc(-n2nc3c(c2NC(=O)c2ccc(F)c(F)c2)CS(=O)(=O)C3)cc1	6.0	6.2	4.1	109.2*	1.1
COc1ccc(S(=O)(=O)N2CCCC2CNC(=O)C(=O)NCc2ccccc2Cl)cc1 (stereo unspecified)	-6.6	-1.0	-1.8	7.1	-1.4
COc1ccc(-c2nn(CCC#N)cc2C(=O)Nc2cccc(C(=O)O)c2)cc1[N+](=O)[O-]	10.9	1.2	11.5	14.5*	-3.7
CCC[N+]1(CC#CC(O)(c2ccccc2)C2CCCCC2)CCCCC1 (stereo unspecified)	2.7	2.6	-11.5	4.8	2.8
COc1cc(OC)c2c(c1)OC(c1ccc(OC)c(OC)c1)C(O)C2=O (stereo unspecified)	-0.8	-2.6	-5.1	-0.1	-1.1
O=C(OCCN1C(=O)c2ccccc2C1=O)c1cc(S(=O)(=O)N2CCOCC2)ccc1Cl	-0.1	-3.0	-8.8	0.0	-6.2
COC(=O)CC#N	1.8	0.8	.	+	0.9
COc1cccc(NC(=O)CN(C)C(=O)c2cc(-c3ccc(C)o3)nc3ccccc23)c1	13.7	-2.8	.	60.3*	-3.9
CCOc1cccc(C(=O)Nc2cccc(C(C)=O)c2)c1	-11.5	4.3	-0.5	0.7	0.3
SMILES	ZTA DNA inh	LYPLA2 inh	EBNA-1 inh	LANA-H2A inh	LYPLA1 inh
O=C1c2cccc3c(N4CCCCC4)ccc(c23)C(=O)N1CCO	-17.1	2.1	-4.1	48.8*	2.9
CCCCNC(=O)c1ccc(SCC(=O)N(CC)CC)c([N+](=O)[O-])c1	7.2	2.1	-4.0	78.9*	2.0
CCS(=O)(=O)CCn1c([N+](=O)[O-])cnc1C	10.1	-1.5	1.4	10.8*	-2.2
Cc1cc(=O)oc2cc(OCC(=O)Nc3ccc(CN4CCOCC4)cc3)ccc12	-9.5	4.1	4.5	4.7	2.1
CCOc1ccc(S(=O)(=O)N2CCOCC2)cc1NC(=O)CSCc1ccc(C)cc1	-11.3	-8.2	.	5.2	-1.2
CC[C@@H]1C/C=C\Cc2ccccc2[C@@H](C(=O)C[C@H](O)CC(C)=O)OC1=O	.	.	.	+	.
Cc1cccc(C)c1OCc1cc(C(=O)NC2CCC(O)CC2)no1 (stereo unspecified)	25.5	-10.7	-2.3	21.0*	-4.8
COc1cc(OC)cc(-c2cc3ccccc3c(=O)o2)c1	.	.	.	70.4*	.
CC(=O)N1CCN(C(=O)c2c(-c3ccccc3)noc2C)CC1	-9.4	7.0	.	22.3*	-0.6
Cc1ccc(C(=O)OCC(=O)NCc2cccs2)cc1S(=O)(=O)N1CCOCC1	-13.3	1.5	4.5	0.5	3.1
O=C(NC(=S)NCc1ccccc1)C1CC1	11.9	-3.4	14.7	16.1*	-1.4
O=C(NCCCCl)C1CC(=O)N(CCc2ccc(F)cc2)C1 (stereo unspecified)	10.3	2.4	8.9	-1.1	0.9
C[C@H]1CN([C@@H](C)CO)C(=O)c2cccc(NC(=O)Nc3ccc(C(F)(F)F)cc3)c2O[C@@H]1CN(C)S(=O)(=O)c1ccc(Cl)cc1	.	.	.	14.8*	.
NC(=O)c1cc2ccncc2c2ccccc12	-1.6	-2.6	-3.2	0.5	0.8
CC(C)(C)OC(=O)C[C@H]1C/C=C\C[C@H](CC(=O)N[C@H](CO)Cc2ccccc2)C(=O)N[C@@H](Cc2ccccc2)COC1=O	.	.	.	5.0	.
O=C(N/N=C/c1cccc(F)c1)c1c(O)c2ccccc2[nH]c1=O	5.2	4.5	-6.4	+	2.0
O=C(CSc1nc2c(c(=O)n1-c1ccc(Br)cc1)SCC2)Nc1nccs1	-22.3	0.6	31.7*	3.9	2.4
CNCCC(Oc1ccc(C(F)(F)F)cc1)c1ccccc1 (stereo unspecified)	-1.3	-0.2	7.9	13.3*	-2.8
C=C(C)c1ccccc1	5.6	1.0	.	-32.1	2.6
Cc1cc(F)ccc1S(=O)(=O)N1CCCOC1CNC(=O)C(=O)NCc1ccncc1 (stereo unspecified)	-14.8	5.4	-1.3	-1.3	1.4
Cc1cc(S(=O)(=O)N2CCOCC2)ccc1OCC(=O)NCc1ccccn1	-21.2	-1.9	-6.2	1.2	-0.8
COCCCNC(=O)c1c(N)n(-c2ccccc2)c2nc3ccccc3nc12	-4.6	-0.7	-3.4	1.0	0.2

Screening data as filed in PubChem BioAssay.
